Test results taken from PubChem BioAssay (NCATS).
Results filed as inconclusive are left out. Calls of active or inactive are those of the source. Calls come from the whole dose curve.

Assay: Primary qHTS to identify inhibitors of SARS-CoV-2 cell entry (AID 1645846); note: nearly all actives have a fitted effect of over 45% in size
Conditions: SARS-CoV-2 pseudovirus cell entry assay, luminescence; activity change, negative = inhibition: at 57.1 µM (top of the series) unless noted
Summary of the method: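 Entry measured by luciferase signal 48 h after adding SARS-CoV-2-S pseudotyped MLV particles to HEK293-ACE2 cells preincubated 1 h with compounds. Normalisation: bald particles and spike particles.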
Potency is the fitted concentration of half-maximal effect.

SMILES | activity change, negative = inhibition | outcome | Potency
C#Cc1cccc(Nc2ncnc3cc4c(cc23)OCCOCCOCCO4)c1 | -13.8% | – | –
CN(C(=O)CNC(=O)/C=C/c1cccc(Cl)c1)C1CCS(=O)(=O)CC1 | -2.44% | – | –
CC(C)n1cc(-c2ccc3c(c2)N(C)CC3)c2c(NS(=O)(=O)c3ccn(C)n3)ccnc21 | -1.94% | – | –
Cc1cc(C)c2c(c1)[C@@H](N(Cc1cc(C(F)(F)F)cc(C(F)(F)F)c1)c1nnn(C)n1)CCCN2CC1CCC(C(=O)O)CC1 (some centres undefined) | -28% | – | –
CC(=O)Nc1ccc(C(=O)Nc2ccccc2N)cc1 | – | inactive | –
CCc1cccc2c3c([nH]c12)[C@@](CC)(CC(=O)O)OCC3 | -19.9% | – | –
O=c1cc(N2CCOCC2)oc2c(-c3ccc4c(c3)OCCO4)csc12 | -5.73% | – | –
COc1ccnc2[nH]cc(C(=O)C(=O)N3CCN(C(=O)c4ccccc4)C[C@H]3C)c12 | -5.46% | – | –
CCN1CCN(Cc2ccc(NC(=O)c3ccc(C)c(/C=C/c4cnc5[nH]ccc5c4OC)c3)cc2C(F)(F)F)CC1 | – | – | 10 µM (active)
CC(C)(C)Sc1c(CC(C)(C)C(=O)O)n(Cc2ccc(Cl)cc2)c2ccc(OCc3ccc4ccccc4n3)cc12 | – | inactive | –
C[C@H](CCC(=O)O)[C@H]1CC[C@H]2[C@@H]3[C@@H](O)C[C@@H]4C[C@H](O)CC[C@]4(C)[C@H]3CC[C@]12C | -16.5% | – | –
C[C@@H]1C(=O)OC2[C@H](O)[C@]34[C@H]5C[C@@H](C(C)(C)C)[C@]36[C@@H](OC(=O)[C@@H]6O)O[C@@]4(C(=O)O5)[C@]21O (some centres undefined) | -20.5% | – | –
COC(=O)C1=C(C)NC(c2ncc(F)cc2F)=N[C@@H]1c1ccc(F)cc1Cl | -19.4% | – | –
CN[C@@H](C)C(=O)N[C@H](C(=O)N1CCC[C@H]1c1nc(C(=O)c2ccc(F)cc2)cs1)C1CCCCC1 | -6.26% | – | –
COc1cc2c(cc1OCCCN1CCCC1)N=C(N)C21CCC1 | -8.97% | – | –
CC(C)S(=O)(=O)c1ccc2nccc(Nc3ccc4scnc4c3)c2c1 | -14.4% | – | –
COc1cc2ncnc(Oc3cccc(NC(=O)Nc4cc(C(C)(C)C(F)(F)F)on4)c3)c2cc1OC | -20.7% | – | –
COc1cc(OC)c2c(=O)[nH]c(-c3cc(C)c(OCCO)c(C)c3)nc2c1 | – | inactive | –
N#Cc1ccnc(N2C(=O)CC[C@H]2C(=O)N(c2cncc(F)c2)C(C(=O)NC2CC(F)(F)C2)c2ccccc2Cl)c1 (some centres undefined) | -25.5% | – | –
CC(=O)O/N=C1/C(c2c(O)[nH]c3cc(Br)ccc23)=Nc2ccccc21 | – | inactive | –

SMILES | activity change, negative = inhibition | outcome | Potency
CN(C)CCNC(=O)COc1c2cccc1Cc1cccc(c1OCC(=O)NCCN(C)C)Cc1cccc(c1OCC(=O)NCCN(C)C)Cc1cccc(c1OCC(=O)NCCN(C)C)C2 | – | inactive [at 11.3 µM] | –
Clc1cc2c(NC3CCCC3)nnc(-c3ccncc3)c2cc1Cl | – | inactive | –
O=C(Nc1ccc2c(c1)CCN(Cc1ncn[nH]1)C2)c1ccccc1-c1ccc(C(F)(F)F)cc1 | -32.8% | – | –
CC1=C2[N-][C@H]([C@H](CC(N)=O)[C@@]2(C)CCC(=O)NC[C@@H](C)OP(=O)([O-])O[C@H]2[C@@H](O)[C@@H](n3cnc4cc(C)c(C)cc43)O[C@@H]2CO)[C@]2(C)N=C(C(C)=C3N=C(C=C4N=C1[C@@H](CCC(N)=O)C4(C)C)[C@@H](CCC(N)=O)[C@]3(C)CC(N)=O)[C@@H](CCC(N)=O)[C@]2(C)CC(N)=O.O.[Co+2] | -20.3% | – | –
CCCNC(=O)c1cn2ncnc(Nc3cc(C(=O)NC4CC4)ccc3C)c2c1C | -27.9% | – | –
CC(/C=C/[C@@H]1C[C@]1(C)c1ccc2c(c1)C(C)(C)CCC2(C)C)=C\C(=O)O | -10.9% | – | –
COc1ccc(C(=O)N2CCN(C(=O)/C=C/c3ccc(Br)cc3)CC2)cc1 | -2.12% | – | –
CCOc1cc(C(=O)N2CCC(N3CCN(C)CC3)CC2)ccc1Nc1ncc2c(n1)N(C1CCCC1)c1ccccc1C(=O)N2C | – | – | 25.1 µM (active)
O=C(/C=C/c1ccc(CN(CCO)CCc2c[nH]c3ccccc23)cc1)NO | -7.55% | – | –
C[C@H](NC(=O)/C(C#N)=C/c1cccc(Br)n1)c1ccccc1 | – | – | 35.5 µM (active)
Cc1[nH]nc2ncc(C(=O)N3CCC[C@H]3c3ccc(Cl)cc3)cc12 | -17.3% | – | –
OC(c1ccc(-c2ccc(CN3CCN(Cc4ccncc4)CC3)cc2)c(F)c1)(C(F)(F)F)C(F)(F)F | – | inactive | –
CC[C@H](Nc1ncnc2nc[nH]c12)c1oc2ccccc2c(=O)c1-c1cccc(F)c1 | – | inactive | –
CCOC(=O)c1ccnc(CNCC(=O)N(CC)CCN(C)C)c1 | -19.4% | – | –
C=CC(=O)Nc1cc(N2CCN(CC)CC2)ccc1Nc1cc(N(C)C(=O)Nc2c(Cl)c(OC)cc(OC)c2Cl)ncn1 | -6.15% | – | –
COC[C@@H](c1ccc(C(F)(F)F)cc1)N1CCN(C2(C)CCN(C(=O)c3c(C)ncnc3C)CC2)C[C@@H]1C | -12.7% | – | –
NC1=N[C@@]2(c3cc(NC(=O)c4ccc(F)cn4)ccc3F)COC[C@H]2CS1 | -18.7% | – | –
CC1Oc2cc(cnc2N)-c2c(nn(C)c2C#N)CN(C)C(=O)c2ccc(F)cc21 (centres undefined) | -19.3% | – | –
C[C@H]1C[C@@H](n2c(Nc3ccc(OC(F)(F)F)cc3)nc3cc(CCC(=O)O)ccc32)CC(C)(C)C1 | 2.52% | – | –
